# The list shows a part of the results. The true hit rate is not given.
# Biological target: furin, P09958
# Test: furin cleavage Z-score vs untreated control; higher = more cleavage, active = 3.5 or more, inactive = 1 or less, 8 variable residues between constant flanks
# Summary of the method: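 To give the cleavage Z-score, log read counts were set against furin-free reactions, lowess-adjusted and scaled by median absolute deviation. These counts came from PCR adapter-tagged, sequenced DNA released when purified furin cut 8-mer peptides fused to a cDNA oligonucleotide and held on magnetic beads by their N-terminus. Digests were 0.01 ml, 1:10 enzyme:substrate, in 50 mM HEPES pH 7.5 with CaCl2 and NaCl, for 7.5, 15 or 30 min.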
# furin, P09958, sequence (P09958 whole entry): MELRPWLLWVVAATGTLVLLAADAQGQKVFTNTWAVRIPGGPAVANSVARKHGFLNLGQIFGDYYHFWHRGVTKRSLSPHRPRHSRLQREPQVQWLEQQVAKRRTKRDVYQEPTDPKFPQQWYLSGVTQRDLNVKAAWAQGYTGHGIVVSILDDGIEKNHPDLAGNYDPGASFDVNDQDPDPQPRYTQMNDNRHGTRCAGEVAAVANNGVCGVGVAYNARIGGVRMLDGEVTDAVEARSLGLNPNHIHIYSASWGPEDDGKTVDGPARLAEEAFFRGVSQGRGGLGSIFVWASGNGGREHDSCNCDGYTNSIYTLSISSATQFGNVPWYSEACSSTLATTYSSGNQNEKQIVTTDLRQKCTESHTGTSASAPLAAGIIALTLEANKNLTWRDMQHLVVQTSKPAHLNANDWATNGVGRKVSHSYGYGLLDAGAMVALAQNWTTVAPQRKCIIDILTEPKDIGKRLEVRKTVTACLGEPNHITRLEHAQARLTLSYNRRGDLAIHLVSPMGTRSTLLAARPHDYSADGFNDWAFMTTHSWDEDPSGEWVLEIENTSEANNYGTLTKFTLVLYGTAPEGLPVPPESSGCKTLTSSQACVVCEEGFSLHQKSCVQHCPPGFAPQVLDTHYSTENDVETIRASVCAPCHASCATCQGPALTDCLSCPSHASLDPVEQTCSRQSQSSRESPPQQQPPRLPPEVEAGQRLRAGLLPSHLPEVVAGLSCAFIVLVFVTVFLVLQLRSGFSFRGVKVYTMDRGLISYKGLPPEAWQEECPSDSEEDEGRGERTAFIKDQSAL
Sequence,furin cleavage Z-score (7.5 min),furin cleavage Z-score (15 min),furin cleavage Z-score (30 min)
CALYVGDLCGAGNASASA [HC298],-1.6 (inactive),-0.331 (inactive),-1.76 (inactive)
CAMNSTGFTKAGNASASA [HC438],0.142 (inactive),-0.334 (inactive),0.353 (inactive)
CAALAELATRAGNASASA [HC1332],-0.307 (inactive),-0.0975 (inactive),-0.283 (inactive)
CARQVRYLEKAGNASASA [FS-2175],0.662 (inactive),1.05,1.72
CARQRRALEKAGNASASA [FS-1769],5.5 (active),5.75 (active),6.8 (active)
CARQRRALERAGNASASA [FS-2510],7.27 (active),9.89 (active),9.73 (active)
CARQRRGEERAGNASASA [FS-2761],2.18,0.285 (inactive),0.208 (inactive)
CARQRRDLLNAGNASASA [FS-2173],6.3 (active),11.7 (active),11.3 (active)
CARQKKAAEKAGNASASA [FS-2584],-1.07 (inactive),-0.974 (inactive),1.2
CAEVPCHGPSAGNASASA [HC2376],-0.0304 (inactive),0.46 (inactive),-1.34 (inactive)
CALSVEEACSAGNASASA [HC1412],-1.32 (inactive),0.888 (inactive),-0.38 (inactive)
CAQRHRQGRVAGNASASA [FS-849],-0.109 (inactive),1.55,0.481 (inactive)
CADIARARRVAGNASASA [FS-121],-0.464 (inactive),-0.299 (inactive),0.591 (inactive)
CASHRRQRRVAGNASASA [FS-499],7.8 (active),8.25 (active),6.5 (active)
CARHRRPRRVAGNASASA [FS-1258],3.43,4.61 (active),4.95 (active)
CATNNRKIRVAGNASASA [FS-1495],2.37,4.37 (active),4.34 (active)
CAISRRQRRVAGNASASA [FS-36],5.61 (active),5.68 (active),6.35 (active)
CAKNQRKIRIAGNASASA [FS-677],-0.0796 (inactive),0.212 (inactive),1.01
